In PubChem BioAssay (NCATS):
Results filed as inconclusive are left out. A call without a number means that no potency is given here. The source made the active and inactive calls. Calls follow the shape of the dose curve; as a rule, active = well fitted cell-killing curve with a large enough effect; inconclusive = small, poorly fitted or top-dose-only effect; inactive = flat fitted curve, though single readings scatter.

assay: Cellular viability qHTS for adrenocortical cancer (ACC) cell line NCI-H295R (AID 1963990); settings: CellTiter-Glo ATP luminescence, 48 h; series mostly up to 46.1 µM; also: nearly all actives have a fitted effect of over 60% in size
Source text: PI: Naris Nilubol, MD Surgical Oncology Program, National Cancer Institute (NCI) National Institute of Health (NIH), Bethesda, Maryland Adrenocortical cancer (ACC) is a rare malignancy with poor survival outcomes and few treatment options. Currently, mitotane is the only FDA-approved therapy for ACC. Although adjuvant radiation therapy is rarely utilized, it has the potential to improve survival in select cases. Through a quantitative high-throughput drug screen (qHTS), we identified auranofin (AF), a thioredoxin reductase (TXNRD) inhibitor, as a promising candidate drug. This study aims to evaluate whether AF can enhance the efficacy of radiation therapy in the treatment of ACC. Two human ACC cell lines, SW-13 and NCI-H295R, were screened using the National Center for Advancing Translational Sciences (NCATS) Pharmaceutical Collection (NPC) and the Mechanism Interrogation PlatE (MIPE) library (~4,991 compounds). CellTiter-Glo (Cat # G7570, Promega, Madison, WI) was utilized to measure cell viability. Described herein are the results of the corresponding viability assay.
PROTOCOL TABLE (as described by Inglese J, Shamu CE and Guy RK. 2007) SEQUENCE No. (e.g., 1, 2, 3, etc.); […] (e.g., Cells, Incubation, Reagent, etc.); VALUE; DESCRIPTION. 1; Cells; 5 uL; white, solid-bottom, 1536-well tissue-culture treated plates. 2; Time; overnight culture at 37C with 5% CO2. 3; Compounds and control; 23 nL; Kalypsis pin tool (Wako USA) equipped with a 1536-well pin head to transfer to the assay plates. 4; Time; 48 hours; 37C with 5% CO2. 5; Reagent; 4 uL; CellTiter-Glo luminescent substrate mix. 6; Time; 20 min at room temperature. 7; Detection; Luminescence; ViewLux plate reader NOTES (numbers refer to Sequence numbers above) 1. NCI-H295R cells were harvested from a T175 flask and resuspended in ITS-supplemented DMEM serum-free medium at a concentration of 300 000 cells/mL. Then 5 uL of resuspended cells were dispensed into each well of white, solid-bottom, 1536-well tissue-culture-treated plates using a multidrop combi dispenser. The plates were covered with stainless steel gasket lids. 2-3. The plates were cultured overnight at 37C with 5% CO2. Twenty-three nL of compounds (eight selected concentrations from the NPC / MIPE) or positive control (10 mM stock of bortezomib) in DMSO was transferred to each well of the assay plate using a pin tool (Kalypsys, San Diego, CA, USA). The final concentration of the compounds in the 5 uL assay volume ranged from 0.5 nM to 46 uM. 4-6. After 48 hours of incubation at 37C and 5% CO2, 4 uL of CellTilter-Glo luminescent substrate mix (Promega, Madison, WI, USA) was added to each well. Then the plates were incubated for 20 minutes at room temperature. 7. After incubation, luminescence was measured using a ViewLux plate reader (PerkinElmer, Waltham, MA, USA) with a clear filter was used to measure the number of metabolically competent cells. To determine compound activity in the qHTS assay, the titration-response data for each sample was plotted and modeled by a four-parameter logistic fit yielding IC50 and efficacy (maximal response) values. Raw plate reads for each titration point were normalized relative to positive control ([…], 100% inhibition) and DMSO-only wells (basal, 0%). REFERENCES: Inglese J, Shamu CE and Guy RK, Reporting data from high throughput screening of small molecule libraries, Nature Chemical Biology, 2007, 3(8): 438-441. doi.org/10.1038/nchembio0807-438.

Row | SMILES | Potency
1 | O=C(CCCCCCCCC#CI)Oc1ccccc1 | 13 µM (active)
2 | O=C(O)/C=C/c1ccc(Cn2ccnc2)cc1 | inactive
3 | COc1cc(C(=O)N2CCOCC2)cc(OC)c1OC | inactive
4 | Cc1cc2c(C(C)C)c(O)c(O)c(C=O)c2c(O)c1-c1c(C)cc2c(C(C)C)c(O)c(O)c(C=O)c2c1O | 8.2 µM (active)
5 | COc1ccc(CCN(C)CCCN2CCc3cc(OC)c(OC)cc3CC2=O)cc1OC | inactive
6 | CCCCCN=C(N)N/N=C/c1c[nH]c2ccc(OC)cc12 | 23.1 µM (active)
7 | Cc1cnc(Nc2ccc(F)cc2Cl)nc1-c1c[nH]c(C(=O)N[C@H](CO)c2cccc(Cl)c2)c1 | 14.1 µM (active)
8 | CCCCN(CCN(CCCC)C(=O)N1CCOCC1)C(=O)N1CCOCC1 | inactive
9 | CS(=O)(=O)N(Cc1ccco1)CC(O)Cn1c2ccccc2c2ccccc21 (stereo not given) | inactive
10 | CCOC(=O)[C@H](CCc1ccccc1)N[C@@H](C)C(=O)N1C(=O)N(C)C[C@H]1C(=O)O | inactive
11 | NS(=O)(=O)c1cc2c(cc1Cl)NC(C1CC3C=CC1C3)NS2(=O)=O (stereo not given) | inactive
12 | CN(C)Cc1c(C(=O)NCCOc2ccc(C(=O)NO)cc2)oc2ccccc12 | 0.794 µM (active)
13 | CCn1c(-c2nonc2N)nc2c(C#CC(C)(C)O)ncc(OC[C@H]3CCCNC3)c21 | 17.8 µM (active)
14 | CCCCCNC(=O)N1CCC(CN(Cc2ccc(Cl)cc2)Cc2ccc([N+](=O)[O-])s2)C1 (stereo not given) | 28.2 µM (active)
15 | C1Cc2[nH]nc(-c3nn[nH]n3)c2C1 | inactive
16 | c1cc(OCCN2CCCCC2)cc(-c2n[nH]c3ccc(-c4ncn[nH]4)cc23)c1 | inactive
17 | c1ccc2[nH]ccc2c1 | inactive
18 | O[C@@H](CNC[C@H](O)[C@H]1CCc2cc(F)ccc2O1)[C@@H]1CCc2cc(F)ccc2O1 | 18.4 µM (active)
19 | NC(=O)c1ccccc1Nc1ccnc(Nc2cccc(O)c2)n1 | 12.6 µM (active)
20 | CC(=O)[C@@]1(O)CC[C@H]2[C@@H]3C[C@H](C)C4=CC(=O)C=C[C@]4(C)[C@@]3(F)[C@@H](O)C[C@@]21C | inactive

Row | SMILES | Potency
21 | COc1cc(C)c(Sc2cnc(NC(=O)c3ccc(CNC(C)C(C)(C)C)cc3)s2)cc1C(=O)N1CCN(C(C)=O)CC1 (stereo not given) | 8.91 µM (active)
22 | COc1ccc(-c2cnc3c(-c4cccc5ncccc45)cnn3c2)cc1 | inactive
23 | Cn1cc(-c2ccc3ncc(Cc4ccc5ncccc5c4)n3n2)cn1 | inactive
24 | O=C1NS(=O)(=O)c2ccccc21 | inactive
25 | COc1cc2ncnc(Nc3cc(Br)c(O)c(Br)c3)c2cc1OC | inactive
26 | COc1ccc(C(=O)CC2(O)C(=O)Nc3c(Cl)ccc(Cl)c32)cc1 (stereo not given) | inactive
27 | Nc1ncnc2c1ncn2[C@@H]1O[C@H](CO)C[C@H]1O | 15.8 µM (active)
28 | Cc1cccc(Nc2ccccc2C(=O)O)c1C | inactive
29 | N#Cc1ccc(COC[C@H]2O[C@@H](n3c(NCc4ccc(Cl)c(Cl)c4)nc4c(N)ncnc43)[C@H](O)[C@@H]2O)cc1 | inactive
30 | CCCCCCCC/C=C\CCCCCCCCN | inactive
31 | C=CC(=O)N1CCC[C@@H](n2nc(-c3ccc(Oc4ccccc4)cc3)c3c(N)ncnc32)C1 | inactive
32 | Cn1cc(-c2c[nH]c3ncnc(N4CCOCC4)c23)cn1 | inactive
33 | CCC(=O)Nc1ccc(O)cc1 | inactive
34 | O=C(OOC(=O)c1ccccc1)c1ccccc1 | inactive
35 | COc1cc(/C=C/C(=O)O[C@H]2CC[C@]34C[C@]35CC[C@]3(C)[C@@H]([C@H](C)CCC=C(C)C)CC[C@@]3(C)[C@@H]5CC[C@H]4C2(C)C)ccc1O | 18.4 µM (active)
36 | O=C(O)c1cccc(-c2noc(-c3ccccc3F)n2)c1 | inactive
37 | C[N+](C)(C)CCCCCC[N+](C)(C)C | inactive
38 | O=C(c1ccc(NS(=O)(=O)c2cccc3cccnc23)cc1)N1CCN(CC2CC2)CC1 | inactive
39 | CCCCCC1Nc2cc(C(F)(F)F)c(S(N)(=O)=O)cc2S(=O)(=O)N1 (stereo not given) | inactive
40 | Nc1ccc(F)cc1NC(=O)c1ccc(CNC(=O)/C=C/c2cccnc2)cc1 | 3.55 µM (active)
